Test results published in the supplement of paper PMC7411054.
Counter-ions that a name gives are not always drawn.

Columns and labels:
Assay in all cases: phenotypically active (imaging signature differs from DMSO and reproducible) at any of 0.3-9 uM (binary (1 = active, 0 = inactive)); higher = active
Settings in all cases: treatment time: 24 h
A549-ACTB-RAB5A = system: A549-ACTB-RAB5A
Summary of the method: (§1)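 Live-cell features were measured per well and normalised to solvent control wells after fifteen gene-edited A549, HepG2 and WPMY1 reporter lines had been treated for 24 h at 0.3, 1, 3 or 9 µM in four wells each. A condition was deviating when ≥3 of 4 wells sat beyond the 95th percentile of control Euclidean distances. It was reproducible when the median replicate Pearson correlation exceeded the 95th percentile of non-replicates. Phenotypic activity demanded both.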

A549-CANX-COX4 = system: A549-CANX-COX4
Summary of the method: as §1

A549-GM130-SQSTM1 = system: A549-GM130-SQSTM1
Summary of the method: as §1

A549-TP53BP1-CLTA = system: A549-TP53BP1-CLTA
Summary of the method: as §1

A549-TUBA1B-RELA = system: A549-TUBA1B-RELA
Summary of the method: as §1

HepG2-ACTB-RAB5A = system: HepG2-ACTB-RAB5A
Summary of the method: as §1

HepG2-CANX-COX4 = system: HepG2-CANX-COX4
Summary of the method: as §1

HepG2-GM130-SQSTM1 = system: HepG2-GM130-SQSTM1
Summary of the method: as §1

HepG2-TP53BP1-CLTA = system: HepG2-TP53BP1-CLTA
Summary of the method: as §1

HepG2-TUBA1B-RELA = system: HepG2-TUBA1B-RELA
Summary of the method: as §1

WPMY1-ACTB-RAB5A = system: WPMY1-ACTB-RAB5A
Summary of the method: as §1

WPMY1-CANX-COX4 = system: WPMY1-CANX-COX4
Summary of the method: as §1

WPMY1-GM130-SQSTM1 = system: WPMY1-GM130-SQSTM1
Summary of the method: as §1

WPMY1-TP53BP1-CLTA = system: WPMY1-TP53BP1-CLTA
Summary of the method: as §1

WPMY1-TUBA1B-RELA = system: WPMY1-TUBA1B-RELA
Summary of the method: as §1

Measured: phenotypically active

CC(C)(Sc1ccc(CCN(CCCCC2CCCCC2)C(=O)NC2CCCCC2)cc1)C(=O)O
inactive: A549-ACTB-RAB5A 0 | A549-CANX-COX4 0 | A549-GM130-SQSTM1 0 | A549-TP53BP1-CLTA 0 | A549-TUBA1B-RELA 0 | HepG2-ACTB-RAB5A 0 | HepG2-CANX-COX4 0 | HepG2-GM130-SQSTM1 0 | HepG2-TP53BP1-CLTA 0 | HepG2-TUBA1B-RELA 0 | WPMY1-ACTB-RAB5A 0 | WPMY1-CANX-COX4 0 | WPMY1-GM130-SQSTM1 0 | WPMY1-TP53BP1-CLTA 0 | WPMY1-TUBA1B-RELA 0

Cc1ccc(OCCSc2ncccn2)c(Br)c1 [ZLN 024 hydrochloride]
inactive: A549-ACTB-RAB5A 0 | A549-CANX-COX4 0 | A549-GM130-SQSTM1 0 | A549-TP53BP1-CLTA 0 | A549-TUBA1B-RELA 0 | HepG2-ACTB-RAB5A 0 | HepG2-CANX-COX4 0 | HepG2-GM130-SQSTM1 0 | HepG2-TP53BP1-CLTA 0 | HepG2-TUBA1B-RELA 0 | WPMY1-ACTB-RAB5A 0 | WPMY1-CANX-COX4 0 | WPMY1-GM130-SQSTM1 0 | WPMY1-TP53BP1-CLTA 0 | WPMY1-TUBA1B-RELA 0

CN1[C@@H](CC(=O)c2ccccc2)CCC[C@H]1C[C@H](O)c1ccccc1 [Lobeline alpha (-) hydrochoride]
inactive: A549-ACTB-RAB5A 0 | A549-CANX-COX4 0 | A549-GM130-SQSTM1 0 | A549-TP53BP1-CLTA 0 | A549-TUBA1B-RELA 0 | HepG2-ACTB-RAB5A 0 | HepG2-CANX-COX4 0 | HepG2-GM130-SQSTM1 0 | HepG2-TP53BP1-CLTA 0 | HepG2-TUBA1B-RELA 0 | WPMY1-ACTB-RAB5A 0 | WPMY1-CANX-COX4 0 | WPMY1-GM130-SQSTM1 0 | WPMY1-TP53BP1-CLTA 0 | WPMY1-TUBA1B-RELA 0

CCN(c1ccccc1)c1cc(NC)[n+](C)c(C)n1
inactive: A549-ACTB-RAB5A 0 | A549-CANX-COX4 0 | A549-GM130-SQSTM1 0 | A549-TP53BP1-CLTA 0 | A549-TUBA1B-RELA 0 | HepG2-ACTB-RAB5A 0 | HepG2-CANX-COX4 0 | HepG2-GM130-SQSTM1 0 | HepG2-TP53BP1-CLTA 0 | HepG2-TUBA1B-RELA 0 | WPMY1-ACTB-RAB5A 0 | WPMY1-CANX-COX4 0 | WPMY1-GM130-SQSTM1 0 | WPMY1-TP53BP1-CLTA 0 | WPMY1-TUBA1B-RELA 0

CC(C[N+](C)(C)C)OC(N)=O (stereo not given) [bethanechol]
inactive: A549-ACTB-RAB5A 0 | A549-CANX-COX4 0 | A549-GM130-SQSTM1 0 | A549-TP53BP1-CLTA 0 | A549-TUBA1B-RELA 0 | HepG2-ACTB-RAB5A 0 | HepG2-CANX-COX4 0 | HepG2-GM130-SQSTM1 0 | HepG2-TP53BP1-CLTA 0 | HepG2-TUBA1B-RELA 0 | WPMY1-ACTB-RAB5A 0 | WPMY1-CANX-COX4 0 | WPMY1-GM130-SQSTM1 0 | WPMY1-TP53BP1-CLTA 0 | WPMY1-TUBA1B-RELA 0

COc1ccccc1OCC(O)COC(N)=O (stereo not given) [methocarbamol]
inactive: A549-ACTB-RAB5A 0 | A549-CANX-COX4 0 | A549-GM130-SQSTM1 0 | A549-TP53BP1-CLTA 0 | A549-TUBA1B-RELA 0 | HepG2-ACTB-RAB5A 0 | HepG2-CANX-COX4 0 | HepG2-GM130-SQSTM1 0 | HepG2-TP53BP1-CLTA 0 | HepG2-TUBA1B-RELA 0 | WPMY1-ACTB-RAB5A 0 | WPMY1-CANX-COX4 0 | WPMY1-GM130-SQSTM1 0 | WPMY1-TP53BP1-CLTA 0 | WPMY1-TUBA1B-RELA 0

Nc1nnc(-c2cccc(Cl)c2Cl)c(N)n1 [lamotrigine]
inactive: A549-ACTB-RAB5A 0 | A549-CANX-COX4 0 | A549-GM130-SQSTM1 0 | A549-TP53BP1-CLTA 0 | A549-TUBA1B-RELA 0 | HepG2-ACTB-RAB5A 0 | HepG2-CANX-COX4 0 | HepG2-GM130-SQSTM1 0 | HepG2-TP53BP1-CLTA 0 | HepG2-TUBA1B-RELA 0 | WPMY1-ACTB-RAB5A 0 | WPMY1-CANX-COX4 0 | WPMY1-GM130-SQSTM1 0 | WPMY1-TP53BP1-CLTA 0 | WPMY1-TUBA1B-RELA 0

CCN[C@H]1C[C@H](C)S(=O)(=O)c2sc(S(N)(=O)=O)cc21 [dorzolamide]
inactive: A549-ACTB-RAB5A 0 | A549-CANX-COX4 0 | A549-GM130-SQSTM1 0 | A549-TP53BP1-CLTA 0 | A549-TUBA1B-RELA 0 | HepG2-ACTB-RAB5A 0 | HepG2-CANX-COX4 0 | HepG2-GM130-SQSTM1 0 | HepG2-TP53BP1-CLTA 0 | HepG2-TUBA1B-RELA 0 | WPMY1-ACTB-RAB5A 0 | WPMY1-CANX-COX4 0 | WPMY1-GM130-SQSTM1 0 | WPMY1-TP53BP1-CLTA 0 | WPMY1-TUBA1B-RELA 0

CCCC(CCC)C(=O)O [Valproic acid, sodium salt]
inactive: A549-ACTB-RAB5A 0 | A549-CANX-COX4 0 | A549-GM130-SQSTM1 0 | A549-TP53BP1-CLTA 0 | A549-TUBA1B-RELA 0 | HepG2-ACTB-RAB5A 0 | HepG2-CANX-COX4 0 | HepG2-GM130-SQSTM1 0 | HepG2-TP53BP1-CLTA 0 | HepG2-TUBA1B-RELA 0 | WPMY1-ACTB-RAB5A 0 | WPMY1-CANX-COX4 0 | WPMY1-GM130-SQSTM1 0 | WPMY1-TP53BP1-CLTA 0 | WPMY1-TUBA1B-RELA 0

Cn1cnc([N+](=O)[O-])c1Sc1ncnc2nc[nH]c12 [azathioprine]
inactive: A549-ACTB-RAB5A 0 | A549-CANX-COX4 0 | A549-GM130-SQSTM1 0 | A549-TP53BP1-CLTA 0 | A549-TUBA1B-RELA 0 | HepG2-ACTB-RAB5A 0 | HepG2-CANX-COX4 0 | HepG2-GM130-SQSTM1 0 | HepG2-TP53BP1-CLTA 0 | HepG2-TUBA1B-RELA 0 | WPMY1-ACTB-RAB5A 0 | WPMY1-CANX-COX4 0 | WPMY1-GM130-SQSTM1 0 | WPMY1-TP53BP1-CLTA 0 | WPMY1-TUBA1B-RELA 0

CNCC[C@@H](Oc1ccccc1C)c1ccccc1 [atomoxetine]
inactive: A549-ACTB-RAB5A 0 | A549-CANX-COX4 0 | A549-GM130-SQSTM1 0 | A549-TP53BP1-CLTA 0 | A549-TUBA1B-RELA 0 | HepG2-ACTB-RAB5A 0 | HepG2-CANX-COX4 0 | HepG2-GM130-SQSTM1 0 | HepG2-TP53BP1-CLTA 0 | HepG2-TUBA1B-RELA 0 | WPMY1-ACTB-RAB5A 0 | WPMY1-CANX-COX4 0 | WPMY1-GM130-SQSTM1 0 | WPMY1-TP53BP1-CLTA 0 | WPMY1-TUBA1B-RELA 0

C#C[C@]1(O)CC[C@H]2[C@@H]3CCC4=Cc5oncc5C[C@]4(C)[C@H]3CC[C@@]21C [danazol]
inactive: A549-ACTB-RAB5A 0 | A549-CANX-COX4 0 | A549-GM130-SQSTM1 0 | A549-TP53BP1-CLTA 0 | A549-TUBA1B-RELA 0 | HepG2-ACTB-RAB5A 0 | HepG2-CANX-COX4 0 | HepG2-GM130-SQSTM1 0 | HepG2-TP53BP1-CLTA 0 | HepG2-TUBA1B-RELA 0 | WPMY1-ACTB-RAB5A 0 | WPMY1-CANX-COX4 0 | WPMY1-GM130-SQSTM1 0 | WPMY1-TP53BP1-CLTA 0 | WPMY1-TUBA1B-RELA 0
